# Where “and” joins values, the source holds several entries; their conditions need not be identical. Identical values can stand only once. Screen size: about 5,500 compounds; about 2,000 (36%) were called active. About 18% were inconclusive and are not listed. Some of the results follow. Values without a mark were called inactive. Cut-off read from the data, not from the text of the source: active = normalized growth mostly below about 0.91 (no sharp cut-off); inconclusive = no clear call, values can overlap the other calls; inactive = mostly above about 0.92.
# Test: chemical genetic growth profiling, strain panel (AID 1159580);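 note: tested at 20 µM; growth read once vehicle control cultures reached saturation at 30 °C; 1 = growth at the plate median or of vehicle wells; lower values mean less growth of the strain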
# Conditions: S. cerevisiae deletion strains, growth OD
structure (smiles),measurement,setting,value
CO[C@@]12[C@@H]3NC3CN1C1=C(C(=O)C(N)=C(C)C1=O)[C@@H]2COC(N)=O (some centres not stated),normalized growth,"locus YAL013W, strain DEP1, hits give low values",0.997
same,normalized growth,"locus YAL021C, strain ccr4, hits give low values",0.98
same,normalized growth,"locus YAL026C, strain drs2, hits give low values",0.969
same,normalized growth,"locus YAL030W, strain snc1, hits give low values",0.989
same,normalized growth,"locus YBL061C, strain skt5, hits give low values",0.964
same,normalized growth,"locus YBR009C, strain hhf1, hits give low values",1
same,normalized growth,"locus YBR021W, strain FUR4, hits give low values",0.995
same,normalized growth,"locus YBR023C, strain chs3, hits give low values",0.962
same,normalized growth,"locus YBR171W, strain sec66, hits give low values",0.958
same,normalized growth,"locus YBR229C, strain ROT2, hits give low values",1
same,normalized growth,"locus YBR231C, strain swc5, hits give low values",0.954
same,normalized growth,"locus YBR279W, strain paf1, hits give low values",0.978
same,normalized growth,"locus YCL011C, strain gbp2, hits give low values",0.95
same,normalized growth,"locus YCL016C, strain dcc1, hits give low values",1.01
same,normalized growth,"locus YCL029C, strain bik1, hits give low values",0.971
same,normalized growth,"locus YCL061C, strain MRC1, hits give low values",0.919 (active)
same,normalized growth,"locus YCL069W, strain vba3, hits give low values",0.984
same,normalized growth,"locus YCR088W, strain abp1, hits give low values",0.971
same,normalized growth,"locus YDL005C, strain med2, hits give low values",0.972
same,normalized growth,"locus YDL035C, strain GPR1, hits give low values",1
same,normalized growth,"locus YDL040C, strain nat1, hits give low values",0.973
same,normalized growth,"locus YDL074C, strain BRE1, hits give low values",1.04
same,normalized growth,"locus YDL101C, strain DUN1, hits give low values",1.01
same,normalized growth,"locus YDL134C, strain PPH21, hits give low values",1.01
same,normalized growth,"locus YDL185W, strain tfp1, hits give low values",0.972
same,normalized growth,"locus YDL192W, strain arf1, hits give low values",0.974
same,normalized growth,"locus YDR001C, strain nth1, hits give low values",0.954
same,normalized growth,"locus YDR069C, strain doa4, hits give low values",0.926
same,normalized growth,"locus YDR101C, strain arx1, hits give low values",1
same,normalized growth,"locus YDR137W, strain rgp1, hits give low values",0.955
same,normalized growth,"locus YDR150W, strain NUM1, hits give low values",0.987
same,normalized growth,"locus YDR159W, strain sac3, hits give low values",0.998
same,normalized growth,"locus YDR162C, strain NBP2, hits give low values",1.05
same,normalized growth,"locus YDR195W, strain ref2",0.879
same,normalized growth,"locus YDR297W, strain sur2, hits give low values",0.966
same,normalized growth,"locus YDR318W, strain mcm21, hits give low values",0.977
same,normalized growth,"locus YDR334W, strain swr1, hits give low values",0.934
same,normalized growth,"locus YDR335W, strain msn5, hits give low values",0.963
same,normalized growth,"locus YDR388W, hits give low values",0.982
same,normalized growth,"locus YDR392W, strain spt3, hits give low values",1.06
same,normalized growth,"locus YDR502C, strain sam2, hits give low values",1.01
same,normalized growth,"locus YEL003W, strain gim4, hits give low values",0.973
same,normalized growth,"locus YEL037C, strain rad23, hits give low values",0.975
same,normalized growth,"locus YEL061C, strain CIN8 (second series), hits give low values",0.95
same,normalized growth,"locus YEL061C, strain CIN8, hits give low values",0.998
same,normalized growth,"locus YER015W, strain faa2, hits give low values",1
same,normalized growth,"locus YER016W, strain bim1, hits give low values",1.01
same,normalized growth,"locus YER110C, hits give low values",0.968
same,normalized growth,"locus YER111C, strain swi4, hits give low values",0.981
same,normalized growth,"locus YER155C, strain BEM2 (second series), hits give low values",0.962
same,normalized growth,"locus YER155C, strain BEM2, hits give low values",0.993
same,normalized growth,"locus YER167W, strain BCK2, hits give low values",0.994
same,normalized growth,"locus YFR010W, strain ubp6, hits give low values",0.927
same,normalized growth,"locus YGL078C, strain dbp3, hits give low values",0.996
same,normalized growth,"locus YGL086W, strain mad1, hits give low values",0.963
same,normalized growth,"locus YGL167C, strain pmr1, hits give low values",0.94
same,normalized growth,"locus YGL173C, strain kem1, hits give low values",0.981
same,normalized growth,"locus YGL227W, strain vid30, hits give low values",0.974
same,normalized growth,"locus YGL240W, strain doc1, hits give low values",0.966
same,normalized growth,"locus YGL248W, strain PDE1, hits give low values",1
same,normalized growth,"locus YGL253W, strain hxk2, hits give low values",0.988
same,normalized growth,"locus YGR078C, strain PAC10, hits give low values",1.04
same,normalized growth,"locus YGR135W, strain pre9, hits give low values",1.02
same,normalized growth,"locus YGR229C, strain SMI1, hits give low values",1.02
same,normalized growth,"locus YGR252W, strain gcn5, hits give low values",0.943
same,normalized growth,"locus YHR013C, strain ard1, hits give low values",0.985
same,normalized growth,"locus YHR027C, strain rpn1, hits give low values",0.978
same,normalized growth,"locus YHR030C, strain SLT2, hits give low values",0.993 and 0.988
same,normalized growth,"locus YHR079C, strain IRE1 (second series), hits give low values",0.994
same,normalized growth,"locus YHR079C, strain IRE1, hits give low values",0.957
same,normalized growth,"locus YHR094C, strain hxt1, hits give low values",0.975
same,normalized growth,"locus YHR129C, strain ARP1, hits give low values",1
same,normalized growth,"locus YHR142W, strain chs7, hits give low values",0.987
same,normalized growth,"locus YHR200W, strain rpn10, hits give low values",0.971
same,normalized growth,"locus YIL066C, strain RNR3, hits give low values",0.998
same,normalized growth,"locus YIL073C, strain SPO22, hits give low values",0.914
same,normalized growth,"locus YIL125W, strain kgd1, hits give low values",0.996
same,normalized growth,"locus YIR030C, strain dcg1, hits give low values",0.991
same,normalized growth,"locus YJL092W, strain hpr5, hits give low values",0.936
same,normalized growth,"locus YJL095W, strain BCK1 (second series), hits give low values",0.967
same,normalized growth,"locus YJL095W, strain BCK1, hits give low values",1.04 and 0.999
same,normalized growth,"locus YJL115W, strain asf1, hits give low values",0.968
same,normalized growth,"locus YJL129C, strain trk1, hits give low values",0.96
same,normalized growth,"locus YJL134W, strain LCB3, hits give low values",1
same,normalized growth,"locus YJL154C, strain vps35, hits give low values",0.958
same,normalized growth,"locus YJL164C, strain tpk1, hits give low values",1.01
same,normalized growth,"locus YJL166W, strain qcr8, hits give low values",0.932
same,normalized growth,"locus YJL168C, strain set2, hits give low values",0.983
same,normalized growth,"locus YJL187C, strain SWE1 (second series), hits give low values",1.01
same,normalized growth,"locus YJL187C, strain SWE1, hits give low values",0.98
same,normalized growth,"locus YJR043C, strain POL32, hits give low values",0.98
same,normalized growth,"locus YJR066W, strain TOR1, hits give low values",0.941

# From PubChem BioAssay AID1159580 (chemical genetic matrix, 2015)
